The test in a line: small-molecule microarray binders of probe aLefty2, primary screen, biochemical, biotinylated probe, 635/667 nm fluorescence (AID 1094).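 Also: score merges spot fluorescence near 667 nm with spot signal-to-noise ratio.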 To be noted: higher = more signal.
Regarding `CC1CC/C=C\[C@H]2OC34C=CCN(C(C)(C)C)C(=O)[C@H]3N(CCCCCO)C(=O)[C@@H]4C2C(=O)O1` (some centres not stated), the composite z-score is -0.261.

In the case of `COc1cc(NN2C(C(O)c3cc(OC)c(OC)c(OC)c3)C=CC3C(=O)N(C)C(=O)C32)cc(OC)c1OC` (configuration not stated), the composite z-score was 0.16.

`[N-]=[N+]=NCc1ccccc1[C@H]1OC(c2ccc(OCCCO)cc2)=N[C@@]1(Cc1ccccc1N=[N+]=[N-])C(=O)NCC(O)CO` (some centres not stated) gave a composite z-score of 0.0511.

Compound `C=C(COC)/C(=C/C[C@H](OC(=O)c1ccncc1)c1ccccc1OCCO)c1cc(C(=O)OC)ccc1OC` returned a composite z-score of -0.157.

`CC(C)=C1C(=O)C(c2ccccc2)=C2CN3C(=O)N(CCc4ccccc4)C(=O)[C@]3(Cc3ccc(C(F)(F)F)cc3)[C@H]21`: the composite z-score worked out at 0.01.

Regarding `NCCCCCCNC(=O)[C@@H]1C[C@@H]2C(=O)N[C@@H](CCCCN)C(=O)N2[C@@H]1c1ccc(O)cc1`, the composite z-score was determined as 0.362.

`CC(C)[Si](C#CCCCC#N)(O[C@H](c1ccccc1)c1cn(Cc2ccccc2)nn1)C(C)C` had a composite z-score of -0.119.

Compound `CC(C)c1ccc(NN2C(C(O)c3ccc(C#N)cc3)C=CC3C(=O)N(c4ccccc4)C(=O)C32)cc1` (configuration not stated) registered a composite z-score of 0.286.

In turn, `COC(=O)[C@]1(CCS(=O)(=O)c2ccccc2)N=C(c2ccc(OCCCO)cc2)O[C@@H]1c1ccccc1N=[N+]=[N-]` displayed a composite z-score of 0.346.

As for `C=C[C@H](C)[C@H](OC(=O)Nc1ccc(SC)cc1)c1ccc(OCCO)cc1`, the composite z-score is 0.0548.

As for `Cc1ccc(S[C@]2(C(=O)NCC(F)(F)F)CC(=O)N(Cc3cc(C(F)(F)F)cc(C(F)(F)F)c3)[C@@H]2c2ccc(CO)cc2)cc1`, the composite z-score is -0.152.

Compound `O=C1OCCC=C[C@H]2OC34C=CCN(c5ccc6ccccc6c5)C(=O)[C@H]3N(CCCO)C(=O)[C@@H]4C12` (some centres not stated) gave a composite z-score of -0.222.
